Many of the other results were omitted from the sample, so hits are more common in it than they were.
AMA1-RON2 inh: disrupts binding of P. falciparum AMA1 to RON2; AlphaScreen AMA1-biotinylated RON2 peptide binding; Potency, µM (series often up to 58.2 µM), actives largely listed as inhibitors; 360,000 tested, 0.2% active; further: nearly all actives have a fitted effect of over 45% in size
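AMA1 (3D7) with his tag at 25 nM final met compounds first, then biotinylated RON2 peptide at 25 nM; detection used donor plus acceptor beads, 10 µg/mL apiece, read by AlphaScreen after 30 min at room temperature.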
AmpC no deterg: blocks E. coli AmpC beta-lactamase in detergent-free assay. AmpC nitrocefin hydrolysis, absorbance 480 nm, 0.0001% Triton. Potency, µM (highest dose often 57.1 µM), usual class: inhibitors. 330,000 tested, 0.52% active. AID 485341; further: nearly all actives have a fitted effect of over 20% in size
Target sequence (P00811 whole entry, looked up): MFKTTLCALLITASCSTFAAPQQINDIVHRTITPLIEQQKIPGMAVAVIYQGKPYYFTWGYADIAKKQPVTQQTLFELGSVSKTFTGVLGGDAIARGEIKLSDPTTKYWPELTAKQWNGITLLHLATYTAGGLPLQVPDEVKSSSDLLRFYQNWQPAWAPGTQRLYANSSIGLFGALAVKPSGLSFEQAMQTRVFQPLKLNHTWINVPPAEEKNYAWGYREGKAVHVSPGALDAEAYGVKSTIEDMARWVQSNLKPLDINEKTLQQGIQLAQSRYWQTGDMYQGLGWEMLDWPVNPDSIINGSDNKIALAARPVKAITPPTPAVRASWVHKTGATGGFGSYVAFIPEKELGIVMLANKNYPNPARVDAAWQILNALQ
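AmpC (5.3 nM in the dispensed reagent) in 20 mM phosphate pH 7.0 with 0.01% (detergent screen) or 0.0001% Triton X-100 was preincubated with compounds for 15 min at room temperature. Nitrocefin was then added from an 800 uM solution, and hydrolysis was followed at 480 nm.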
Shiga toxin inh: Shiga toxin inhibition | Vero cells, Shiga toxin protein synthesis inhibition reporter | inhibition, % at 38.7 µM | 290,000 tested, 9.2% active; in the data active means inhibition mostly above about 28%, no sharp cut-off; inactive means mostly below about 43%
CHX counter: affects cycloheximide protein synthesis inhibition readout, counter-screen. cell reporter, cycloheximide protein synthesis inhibition counterscreen. max response, %. 300,000 tested, 12% active; in the data active means max response mostly above about 13%, no sharp cut-off; inactive means mostly below about 14%; further: read at 38.3 µM for the half of the compounds with a filed dose
AmpC inh detg: inhibitors of E. coli AmpC beta-lactamase with detergent | P00811 | AmpC hydrolysis of nitrocefin, absorbance 480 nm, 0.01% Triton | Potency, µM (titrated, usually from 114 µM), actives largely listed as inhibitors | 370,000 tested, 0.041% active; further: nearly all actives have a fitted effect of over 25% in size
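AmpC (5.3 nM in the dispensed reagent) in 20 mM phosphate pH 7.0 with 0.01% (detergent screen) or 0.0001% Triton X-100 was preincubated with compounds for 15 min at room temperature. Nitrocefin was then added from an 800 uM solution, and hydrolysis was followed at 480 nm.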
SARS PLpro yeast: inhibitors of SARS-CoV papain-like protease in yeast; S. cerevisiae expressing SARS-CoV PLpro, growth rescue; Potency, µM (doses to about 32.9 µM), actives largely listed as activators; 330,000 tested, 0.19% active; calls by dose curve; further: nearly all actives have a fitted effect of over 55% in size
A number is an active result; 0 = inactive; ? = inconclusive; - = no result shown; + = active, no number; [ ] = remark or other dose. Unless noted, the call rests on the fitted dose curve; in most records, active means well fitted curve in the direction sought with a large enough effect; inconclusive means small, poorly fitted or top-dose-only effect, or another doubt; inactive means no such curve, though single readings can be large; an effect the other way counts as inactive or inconclusive.

SMILES | AMA1-RON2 inh | AmpC no deterg | Shiga toxin inh | CHX counter | AmpC inh detg | SARS PLpro yeast
Clc1cccc2sc(N3CCCCC3)nc12 | 0 | 0 | 82 | 32 | 0 | 0
O=C(Nc1nc2c(s1)CN(Cc1ccccc1)CC2)C1CCCC1 | ? | 0 | 0 | 22.7 | 0 | 0
COC(=O)c1ccc(OCC(=O)c2ccccc2)cc1 | 0 | 0 | 67 | 46 | 0 | 0
Cn1nnnc1SCc1nnc(-c2ccc(F)cc2)o1 | 0 | 0 | 39 | 22 | 0 | 0
COc1cccc(OCc2cc(C(=O)N(Cc3nccn3C)C(C)C)no2)c1 | 0 | 0 | 0 | 0 | 0 | 0
O=C(NCCCCCCNC(=O)N1CCCCCC1)N1CCCCCC1 | 0 | 0 | 0 | 0 | 0 | 0
O=C(CSc1nnc(-c2ccccc2O)o1)Oc1ccc(OCc2ccccc2)cc1 | 0 | 0 | 101.4 | 31.4 | 0 | 0
CC(C)c1ccc(OCC(=O)N(Cc2ccccc2)c2ccccn2)cc1 | 0 | 0 | 0 | 13.9 | 0 | 0
Cc1nc2ccc(NC(=S)NC3CCCCC3)cc2nc1C | 0 | 0 | 102 | 42 | 0 | 0
C/C(=N\NC(=O)c1cccc(Br)c1)c1cccc(NC(=O)c2ccc(C)o2)c1 | 0 | 0 | 42 | 28 | ? | 0
O=C(CC(SCCO)c1ccc2c(c1)OCO2)c1cccs1 (configuration not stated) | 0 | 0 | 0 | 29 | ? | 0
O=C(/C=C/c1ccccc1)Nc1cccnc1 | 0 | 0 | 33 | 28 | ? | 0
COc1ccc(CNc2ncnc3c2c(-c2ccccc2)cn3-c2ccc(C)c(Cl)c2)cc1 | - | - | - | - | 0 | -
O=S(=O)(Cc1noc(-c2ccc(Cl)cc2)n1)Cc1ccco1 | 0 | 0 | 0 | 0 | 0 | 0
Cc1cc(C)n2nc(C(=O)OCC(=O)N3CCC3)nc2n1 | 0 | 0 | 0 | 0 | 0 | 0
O=C(Cc1ccccc1)Nc1cccc(-c2nc3cccnc3s2)c1 | - | - | - | - | 0 | -
CCOC(=O)C1CCN(C(=O)CN(c2cccc(OC)c2)S(=O)(=O)c2ccccc2)CC1 | 0 | 0 | 0 | 0 | 0 | 0
Cc1nc(C)c(Oc2ccc(Cl)cc2Cl)c(=O)[nH]1 | 0 | 0 | 0 | 0 | 0 | 0
NC(=O)c1ccccc1N/C=C/C(=O)c1ccc(F)cc1 | 0 | 0 | 98 | 56 | 0 | 0
Fc1ccc(C2=NNC(=NCc3ccccc3)SC2)cc1F | 0 | 18µM | 64 | 34 | 0 | 0
CCN1C(=NCc2cc(OC)c(OC)c(OC)c2)N[C@@H](c2ccccc2)[C@H](C(=O)OC)[C@H]1C | - | 0 | 0 | 0 | ? | 0
Cc1cccc(C(=O)N(CCc2ccccc2)Cc2ccccc2)c1[N+](=O)[O-] | 0 | 0 | 0 | 0 | 0 | 0
Cc1ccc(-c2nc(NCc3ccco3)n(C(=O)c3ccco3)n2)cc1 | 0 | 0 | 122 | 42 | 0 | 0
COc1ccc(C(=O)Nc2sc3c(c2C#N)CCN(C(C)=O)C3)cc1 | 0 | 0 | 0 | 0 | 0 | 0
CCCn1nc(C(=O)N2CCc3ccccc3C2)c2ccccc2c1=O | 0 | 0 | 0 | 0 | 0 | 0
SMILES | AMA1-RON2 inh | AmpC no deterg | Shiga toxin inh | CHX counter | AmpC inh detg | SARS PLpro yeast
N#Cc1cccc(CN2C=NS(=O)(=O)c3ccccc32)c1 | 0 | 0 | 0 | 0 | 0 | 0
CCN(CC)C(=O)C1CCCN(C(=O)c2ccc3nc(-c4cccc(OC)c4)oc3c2)C1 (configuration not stated) | 0 | - | - | - | - | -
CC(C)NC(=O)Nc1cccs1 | 0 | 0 | 0 | 0 | ? | 0
Cc1ccc(/C=C/C(=O)NCCc2ccccc2)o1 | 0 | 0 | 77 | 40 | 0 | 0
COc1cc(C(=O)Nc2nc(-c3cccs3)cs2)cc(OC)c1OC | 0 | 0 | 0 | 0 | 0 | 0
COc1ccc(OCCCC(=O)Nc2nc(-c3ccccn3)cs2)cc1 | 0 | 0 | 0 | 0 | 0 | 0
O=C1CN(CC(=O)N2CCOCC2)c2ccccc2O1 | - | 0 | 98 | 34 | 0 | 0
O=C(Nc1ccc(CN2CCOCC2)cc1)c1ccc(F)cc1 | 0 | 0 | 60 | 29 | 0 | 0
CCOC(=O)C(=O)Nc1nc(-c2ccc3c(c2)CCN3C(=O)C2CC2)c(C)s1 | 0 | 0 | 0 | 20 | 0 | 0
COc1ccccc1C(c1c(N)n(C)c(=O)n(C)c1=O)C(C)[N+](=O)[O-] (configuration not stated) | 0 | 0 | 94 | 44 | 0 | 0
CC(=O)c1cccc(NC(=O)c2ccc(C)o2)c1 | 0 | 0 | 0 | 26 | 0 | 0
[2H]c1c([2H])c([2H])c(C(=O)c2sc(N3CCCCCC3)nc2-c2ccccc2)c([2H])c1[2H] | 0 | 0 | 0 | 0 | 0 | 0
Oc1ccc(Cl)cc1C1=NNC(c2ccc(Cl)cc2)C1 (configuration not stated) | 0 | 0 | 30.8 | 29.5 | 0 | 0
COc1ccc(NC(=O)C2CCN(c3ccc(Sc4ccc(C)cc4)nn3)CC2)cc1 | - | - | - | - | 0 | -
Cc1nn(-c2ccc3ccccc3c2)c(=O)c2ccccc12 | 0 | 0 | 114.9 | 51.0 | 0 | 0
COc1ccc(NC(=O)C(=O)NCCCO)cc1Cl | 0 | 0 | 62 | 24 | 0 | 0
N#C/C(=C\c1ccncc1)c1nc2ccccc2o1 | 0 | 0 | 0 | 29 | 0 | 0
O=C(O)CSCc1c(F)cccc1Cl | 0 | 0 | 0 | 0 | 0 | 0
COc1cc(C(=O)NC(=S)Nc2ccc3c(c2)OCO3)cc(OC)c1OC | 0 | 0 | 0 | 0 | 0 | 0
O=C(COc1ccc2ccccc2c1)N1CCN(C(=O)c2cccnc2)CC1 | 0 | 0 | 0 | 0 | 0 | 0
CCOCC(=O)Nc1ccc(OCc2ccccc2)cc1 | 0 | 0 | 46 | 35 | 0 | 0
Cn1c(C(=O)NCCCN2CCOCC2)cc2c(=O)n(C)c3ccccc3c21 | 0 | 0 | 0 | 0 | 0 | 0
C#CCSc1nc(-c2ccccc2)c2cc(Cl)ccc2n1 | - | - | - | - | 0 | -
O=C(NCC1CCCO1)c1c(O)c2cccc3c2n(c1=O)CCC3 (configuration not stated) | 0 | 0 | 0 | 0 | ? | 0
CC(C)(/C=N/O)/[N+]([O-])=C/c1ccccc1C(F)(F)F | 0 | 0 | 0 | 0 | 0 | 0
COc1ccc(NC(=O)N(C)C[C@H]2Oc3ccc(NC(=O)CCC(F)(F)F)cc3C(=O)N([C@H](C)CO)C[C@@H]2C)cc1 | 0 | 0 | - | - | - | 0
Cc1cccc(Cl)c1NC(=O)N1CCCN(c2nc3ccc(Cl)cc3s2)CC1 | 0 | 0 | 44 | 25 | 0 | 0
Cc1ccc(C(C(=O)NC2CCCC2)N(C(=O)c2csnn2)C2CCCC2)o1 (configuration not stated) | 0 | 0 | 0 | 0 | ? | 0
O=C(Nc1cccc([N+](=O)[O-])c1)c1cc2ccccc2cc1O | 0 | 13µM | 108 | 49 | 0 | 0

Compound activity (PubChem)
